Measured values taken from the supplement of paper PMC13380429.

tested on: Vero E6 infected with SARS-CoV-2; assay: morphology score (similarity to uninfected cells); higher = more like uninfected cells; details: 24 h

SMILES	morphology score
CC(C)(Oc1ccc(Cl)cc1)C(=O)O [clofibric-acid] (10 µM)	-0.0106
CN(C)c1ccc(/C=C2\C(=O)Nc3ccccc32)cc1 (10 µM)	0.175
Cn1c(=O)c2c(ncn2CC2OCCO2)n(C)c1=O [doxofylline] (10 µM)	-0.118
CCNC(=O)[C@H]1O[C@@H](n2cnc3c(N)ncnc32)[C@H](O)[C@@H]1O (10 µM)	0.184
O=C(O)c1ccc(N2C(=O)/C(=C/c3ccc(-c4ccc([N+](=O)[O-])cc4)o3)C=C2c2ccccc2)cc1 (10 µM)	0.184
COC(=O)[C@@H]1C[C@H](OC(C)=O)C(=O)[C@H]2[C@@]1(C)CC[C@H]1C(=O)O[C@H](c3ccoc3)C[C@]21C [salvinorin-A] (10 µM)	0.127
C[C@@H]1C[C@H]2[C@@H]3CCC4=CC(=O)C=C[C@]4(C)[C@@]3(Cl)[C@@H](O)C[C@]2(C)[C@@]1(OC(=O)c1ccco1)C(=O)CCl (10 µM)	0.481
CCN(CC)Cc1ccc(C(=O)N(CCc2ccccc2OC)[C@@H]2CCNC2)cc1 (10 µM)	0.0144
CC(C)(C)[C@]1(O)CC2OC(=O)CC23C(=O)OC2OC(=O)[C@H](O)C231 (some centres not stated) [bilobalide] (10 µM)	0.0342
CCCCCCCCCCCCCCCCCCCCCCCCC(=O)O [pentacosanoic-acid] (10 µM)	0.211
CCn1c(=O)c(-c2ccc(Cl)cc2Cl)cc2cnc(Nc3ccc(N4CCNCC4)c(F)c3)nc21 (0.833333 µM)	0.097
O[C@@H](CN1CCC(Cc2ccc(F)cc2)CC1)c1ccc(Cl)cc1 (racemic) [eliprodil] (10 µM)	0.218
CC[C@@H]([C@H](C)O)n1ncn(-c2ccc(N3CCN(c4ccc(OC[C@@H]5CO[C@@](Cn6cncn6)(c6ccc(F)cc6F)C5)cc4)CC3)cc2)c1=O [posaconazole] (0.833333 µM)	0.204
S=C(NCCc1ccccn1)Nc1ccc(Br)cn1 [trovirdine] (10 µM)	0.00939
CCCc1ccc(C(=O)O)cc1 [4-propylbenzoic-acid] (10 µM)	0.187
O=[N+]([O-])c1nccn1CC(O)CN1CCCCC1 (configuration not stated) [pimonidazole] (10 µM)	0.0622
CCc1nc(C(N)=O)c(Nc2ccc(N3CCC(N4CCN(C)CC4)CC3)c(OC)c2)nc1NC1CCOCC1 [gilteritinib] (0.833333 µM)	0.272
O=C(O)[C@]1(Cc2cccc(Nc3nccs3)n2)CC[C@@H](Oc2cccc(Cl)c2F)CC1 (0.833333 µM)	0.175
CCCCCCNC(=O)n1cc(F)c(=O)[nH]c1=O [carmofur] (0.833333 µM)	0.222
CC[C@H](c1ccc(O)cc1)[C@@H](CC)c1ccc(O)cc1 [hexestrol] (10 µM)	0.143
O=C(O)CNC(=O)c1ccccc1I [2-iodohippuric-acid] (10 µM)	-0.111
CC(=O)O[C@]1(C(C)=O)CC[C@H]2[C@@H]3C[C@H](C)C4=CC(=O)CC[C@]4(C)[C@H]3CC[C@@]21C [medroxyprogesterone-acetate] (10 µM)	0.153
NS(=O)(=O)c1cc2c(cc1C(F)(F)F)NC(Cc1ccccc1)NS2(=O)=O (configuration not stated) [bendroflumethiazide] (10 µM)	0.136
CCCN[C@H]1CCc2nc(N)sc2C1 [pramipexole] (10 µM)	0.032
O=C(OC[C@H]1O[C@@H](OC(=O)c2cc(O)c(O)c(OC(=O)c3cc(O)c(O)c(O)c3)c2)[C@H](OC(=O)c2cc(O)c(O)c(OC(=O)c3cc(O)c(O)c(O)c3)c2)[C@@H](OC(=O)c2cc(O)c(O)c(OC(=O)c3cc(O)c(O)c(O)c3)c2)[C@@H]1OC(=O)c1cc(O)c(O)c(OC(=O)c2cc(O)c(O)c(O)c2)c1)c1cc(O)c(O)c(OC(=O)c2cc(O)c(O)c(O)c2)c1 [tannic-acid] (10 µM)	-0.112
NCCCCN=C(N)N [agmatine] (10 µM)	0.0302
Nc1nc(N)nc(-c2cc(Cl)ccc2Cl)n1 [irsogladine] (10 µM)	0.168
